Reference: PubChem BioAssay (NCI)
Compounds without any hit were thinned out: in the full panel of roughly 79,000, 15% have a hit. Active and inactive are the calls of the source. No stated cut-off is given here; in the data, active means growth inhibition above about 70%; inactive means the rest.

Assays:
[1] = NCI Yeast Anticancer Drug Screen. Data for the rad52 strain (AID 147);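 further: 0% = growth of vehicle-treated control cultures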; details: S. cerevisiae rad52 mutant growth inhibition, hits give high values
Procedure, shortened: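 Read-out: growth inhibition versus vehicle-treated controls. Cells were a DNA repair-deficient yeast strain treated with compounds.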

[2] = NCI Yeast Anticancer Drug Screen. Data for the wt1 strain (AID 149);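 further: 0% = growth of vehicle-treated wt1 cultures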; details: S. cerevisiae wt1 strain (SPY 50644) growth inhibition, hits give high values
Procedure, shortened: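 Each compound is tested on wt1 yeast and the loss of growth versus vehicle gives the inhibition value.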

[3] = NCI Yeast Anticancer Drug Screen. Data for the rad50EPP+ strain (AID 151);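 further: 0% = growth of vehicle-treated control cultures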; details: S. cerevisiae rad50 mutant strain, hits give high values
Procedure, shortened: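 Growth inhibition read against vehicle controls in rad50EPP+ yeast, a strain altered in DNA damage repair, after compound exposure.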

[4] = NCI Yeast Anticancer Drug Screen. Data for the mgt1 strain (AID 153); details: S. cerevisiae mgt1 mutant growth inhibition, hits give high values
Procedure, shortened: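 mgt1 yeast grown with test compound; read-out is growth inhibition versus vehicle-treated cultures.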

[5] = NCI Yeast Anticancer Drug Screen. Data for the rad50 strain (AID 155);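 further: 0% = growth of vehicle-only cultures of the same strain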; details: S. cerevisiae rad50 strain growth inhibition, hits give high values
Procedure, shortened: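 Vehicle-treated cultures provide the reference for the growth inhibition reported for compound-exposed, repair-deficient yeast.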

[6] = NCI Yeast Anticancer Drug Screen. Data for the mec2-1 strain (AID 157); details: S. cerevisiae mec2-1 strain, hits give high values
Procedure, shortened: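 Yeast mec2-1 mutant treated with compound. Readout: growth inhibition vs vehicle controls.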

[7] = NCI Yeast Anticancer Drug Screen. Data for the rad14 strain (AID 159);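 further: 0% = growth of vehicle-treated control cultures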; details: S. cerevisiae rad14 strain growth inhibition, hits give high values
Procedure, shortened: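 Inhibition of growth is reported for a repair-deficient yeast mutant following compound treatment, calculated relative to cultures that received vehicle.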

[8] = NCI Yeast Anticancer Drug Screen. Data for the sgs1 mgt1 strain (AID 161);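 further: 0% = growth of cultures given vehicle only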; details: S. cerevisiae sgs1 mgt1 strain, hits give high values
Procedure, shortened: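 Test agents were incubated with a DNA-repair-mutant yeast strain. Growth was then read and compared against vehicle-treated controls.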

[9] = NCI Yeast Anticancer Drug Screen. Data for the CLN2oe strain (AID 163);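 further: 0% = growth of vehicle-only control cultures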; details: S. cerevisiae CLN2oe strain, hits give high values
Procedure, shortened: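 Read-out: yeast growth inhibition, expressed relative to vehicle-only controls. The strain bears an engineered cell-cycle alteration.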

[10] = NCI Yeast Anticancer Drug Screen. Data for the cln2 rad14 strain (AID 165);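 further: 0% = growth equal to vehicle treated cultures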; details: S. cerevisiae cln2 rad14 strain, hits give high values
Procedure, shortened: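 cln2 rad14 yeast strain; compound exposure; growth inhibition read vs vehicle controls.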

[11] = NCI Yeast Anticancer Drug Screen. Data for the bub3 strain (AID 167); details: S. cerevisiae bub3 mutant strain, hits give high values
Procedure, shortened: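 Mutant yeast screening strain plus compound; vehicle-treated cultures serve as the 0% inhibition reference.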

[12] = NCI Yeast Anticancer Drug Screen. Data for the wt2 strain (AID 169); details: S. cerevisiae wt2 strain growth inhibition, hits give high values
Procedure, shortened: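 Read-out: growth inhibition versus vehicle-treated control cultures after compound exposure of the yeast strain.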

[13] = NCI Yeast Anticancer Drug Screen. Data for the mlh1 strain (AID 171);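 further: 0% = growth of vehicle-treated control cultures of the same strain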; details: S. cerevisiae mlh1 strain growth inhibition, hits give high values
Procedure, shortened: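 Read-out: growth inhibition versus vehicle controls. Strain: engineered yeast with a defined DNA repair or cell cycle defect, compound-treated.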

[14] = NCI Yeast Anticancer Drug Screen. Data for the sgs1 strain (AID 173);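 further: 0% = growth of vehicle-only control cultures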; details: S. cerevisiae sgs1 mutant, hits give high values
Procedure, shortened: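 Read-out: yeast growth inhibition relative to vehicle controls, following compound exposure of a strain with a defined DNA repair/cell cycle alteration.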

[15] = NCI Yeast Anticancer Drug Screen. Data for the mlh1 rad18 strain (AID 175); details: S. cerevisiae mlh1 rad18 strain growth inhibition, hits give high values
Procedure, shortened: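 Yeast w/ defined DNA-repair lesions; compound exposure; growth vs vehicle controls → % inhibition.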

[16] = NCI Yeast Anticancer Drug Screen. Data for the rad18 strain (AID 177); details: S. cerevisiae rad18 mutant growth inhibition, hits give high values
Procedure, shortened: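 Readout: growth inhibition vs vehicle controls. Cells: genetically altered yeast strain, DNA repair defect.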

[17] = at 5.0 µM (retest, dose inferred, filed as 0.5)
[18] = at 50.0 µM (retest, dose inferred, filed as 5.0)

Measured: growth inhibition

CCOC(=O)[C@H]1Nc2ccccc2C2c3ccccc3CC21 (stereo partly drawn)
active: [1]; at 100.0 µM 76% | [5]; [18] 91% | [5]; at 50.0 µM 84.6% | [6]; at 50.0 µM 91.3% | [8]; [18] 83% | [8]; at 50.0 µM 91.4% | [10]; [18] 73% | [10]; at 50.0 µM 90.9% | [11]; at 33.0 µM 79% | [11]; [18] 75% | [11]; at 50.0 µM 90.5% | [11]; at 100.0 µM 81% | [13]; at 33.0 µM 70% | [14]; at 100.0 µM 72% | [15]; [18] 94% | [15]; at 50.0 µM 87.8% | [16]; at 100.0 µM 74%
inactive: [1]; at 1.2 µM -39% | [1]; at 3.7 µM -44% | [1]; at 11.0 µM -10% | [1]; at 33.0 µM 55% | [2]; at 1.2 µM -9% | [2]; at 3.7 µM -2% | [2]; at 11.0 µM 0% | [2]; at 33.0 µM 26% | [2]; at 100.0 µM 54% | [3]; at 1.2 µM 6% | [3]; at 3.7 µM 0% | [3]; at 11.0 µM 14% | [3]; at 33.0 µM 31% | [3]; at 100.0 µM 14% | [4]; at 1.2 µM -4% | [4]; at 3.7 µM 10% | [4]; at 11.0 µM 53% | [4]; at 33.0 µM 64% | [4]; at 100.0 µM 65% | [5]; at 1.2 µM -6% | [5]; at 3.7 µM -9% | [5]; [17] 15% | [5]; at 11.0 µM -4% | [5]; at 33.0 µM 27% | [5]; at 100.0 µM 55% | [6]; at 1.2 µM -23% | [6]; at 3.7 µM -12% | [6]; [17] -10% | [6]; at 11.0 µM 21% | [6]; at 33.0 µM 53% | [6]; [18] 20% | [6]; at 100.0 µM 65% | [7]; at 1.2 µM -13% | [7]; at 3.7 µM -16% | [7]; at 11.0 µM 1% | [7]; at 33.0 µM 22% | [7]; at 100.0 µM 50% | [8]; [17] 25% | [9]; at 1.2 µM 5% | [9]; at 3.7 µM -1% | [9]; at 11.0 µM 11% | [9]; at 33.0 µM 30% | [9]; at 100.0 µM 23% | [10]; [17] 13% | [11]; at 1.2 µM -4% | [11]; at 3.7 µM 11% | [11]; [17] -6% | [11]; at 11.0 µM 23% | [12]; at 1.2 µM -31% | [12]; at 3.7 µM -25% | [12]; at 11.0 µM 21% | [12]; at 33.0 µM 44% | [12]; at 100.0 µM 48% | [13]; at 1.2 µM -3% | [13]; at 3.7 µM 28% | [13]; at 11.0 µM 52% | [13]; at 100.0 µM 60% | [14]; at 1.2 µM -6% | [14]; at 3.7 µM 4% | [14]; at 11.0 µM 41% | [14]; at 33.0 µM 64% | [15]; [17] 8% | [16]; at 1.2 µM -31% | [16]; at 3.7 µM -36% | [16]; at 11.0 µM 17% | [16]; at 33.0 µM 64%
